# Results as given in PubChem BioAssay (NCI).
# The panel holds about 79,000 compounds, 15% with a hit somewhere; the sample as a whole holds those more often. Values without a mark were called inactive. Active and inactive are the calls of the source. Cut-off read from the data, not from the text of the source: active = growth inhibition above about 70%; inactive = the rest.
# What was measured:
# [1] = NCI Yeast Anticancer Drug Screen. Data for the rad50 strain (AID 155);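 note: 0% = growth of vehicle-only cultures of the same strain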; settings: S. cerevisiae rad50 strain growth inhibition; at 50.0 µM; stronger effect = higher value
# Method in brief: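 Genetically altered yeast (DNA repair pathway); compound treatment; growth inhibition vs vehicle ctrl.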
# [2] = NCI Yeast Anticancer Drug Screen. Data for the mec2-1 strain (AID 157); settings: S. cerevisiae mec2-1 strain, at 50.0 µM, stronger effect = higher value
# Method in brief: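 Growth inhibition is read against vehicle-treated controls after compound exposure of the mec2-1 yeast strain, which is defective in DNA damage repair or cell cycle control.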
# [3] = NCI Yeast Anticancer Drug Screen. Data for the sgs1 mgt1 strain (AID 161);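 note: 0% = growth of cultures given vehicle only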; settings: S. cerevisiae sgs1 mgt1 strain, at 50.0 µM, stronger effect = higher value
# Method in brief: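 Percent growth inhibition was derived by comparing compound-exposed mutant yeast with vehicle-exposed cultures. The strain carries alterations in DNA damage repair.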
# [4] = NCI Yeast Anticancer Drug Screen. Data for the cln2 rad14 strain (AID 165);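 note: 0% = growth equal to vehicle treated cultures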; settings: S. cerevisiae cln2 rad14 strain, at 50.0 µM, stronger effect = higher value
# Method in brief: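 Growth inhibition, relative to vehicle-treated controls, is the read-out. The test organism is a yeast strain with defined genetic alterations, cln2 rad14.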
# [5] = NCI Yeast Anticancer Drug Screen. Data for the bub3 strain (AID 167); settings: S. cerevisiae bub3 mutant strain, at 50.0 µM, stronger effect = higher value
# Method in brief: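 Yeast carrying a defined mutation is treated with each compound, and growth is compared with that of vehicle-exposed cells to give inhibition.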
# [6] = NCI Yeast Anticancer Drug Screen. Data for the mlh1 rad18 strain (AID 175); settings: S. cerevisiae mlh1 rad18 strain growth inhibition; at 50.0 µM; stronger effect = higher value
# Method in brief: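 Cells of a genetically altered yeast strain, deficient in DNA damage repair, were treated with compound. Their growth was then compared with that of vehicle-treated cultures to give inhibition.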
SMILES,growth inhibition [1] [%],growth inhibition [2],growth inhibition [3],growth inhibition [4],growth inhibition [5],growth inhibition [6]
S=C(NCc1cccc2ccccc12)Nc1ccccc1,-9.3,7.8%,39%,-27.5%,8.8%,20.9%
C/C(=C/C(C)O)c1ccccc1 (stereo unspecified),-13.6,-3.85%,-15.2%,4.9%,-6.1%,-6.9%
COC(=O)c1ccccc1CC1Cc2c(C)ccc(C)c2C1=O (stereo unspecified),-3.9,3.1%,0.15%,3.45%,0.55%,17.8%
Cc1cccc(C)c1NC(=S)NC1CC(C)CC(C)(C)C1 (stereo unspecified),41.2,50.5%,76.7% (active),57.9%,63%,50.3%
O=c1[nH]nc(Cc2ccccc2)n1/N=C/c1cccnc1,28.8,30.9%,37%,35.7%,30.2%,45.6%
CSc1ccc(NC(=O)C(Cl)Cl)cc1,-3.35,5.8%,5.1%,13%,-15.3%,1.9%
O=C(Nc1ccc2ccccc2c1)OC1CCS(=O)(=O)C1 (stereo unspecified),-0.75,-3.9%,6.1%,20.4%,-1.8%,-8.25%
CCC1(c2ccccc2)SCC(=O)NC1=O (stereo unspecified),21.1,4.5%,12.8%,10.8%,18.4%,6.95%
Cc1cc(=O)n(-c2cncc(Br)c2)[nH]1,1.5,2.05%,1.5%,-17.5%,12.4%,7.75%
CC1(C)CC(=O)C(C=O)C(=O)C1,-6.85,-13.7%,-38.3%,-2.3%,3%,-22.9%
Cn1c([N+](=O)[O-])cnc1COS(=O)(=O)c1cccnc1,6.05,-9.15%,25.8%,11.1%,16.8%,15.6%
Cc1cccc(-c2nnc3s/c(=C\c4ccc(N(C)C)cc4)c(=O)n23)c1,-3.05,8.15%,13.4%,13.8%,13.5%,16.4%
Cc1ccc(S(=O)(=O)N/N=C2/C(=N/NS(=O)(=O)c3ccc(C)cc3)c3cccc4cccc2c34)cc1,50,11.4%,36.7%,8.3%,14.8%,11.3%
O=S(=O)(O)c1ccc(Nc2ccnc3cc(Cl)ccc23)cc1,-21.4,-32.1%,-39.8%,-3.9%,-29.1%,-10%
N#CNc1c2ccccc2nc2ccccc12,-12.1,1.05%,-16.6%,2.85%,6.5%,-4.75%
CC1(C)COC(=O)OC1,17.8,11.5%,16.4%,12.8%,14.8%,16.9%
CC(C)C1=CC23CCC4C(C)(C(=O)O)CCCC4(C)C2CC1C1C(=O)N(c2ccccc2)C(=O)C13 (stereo unspecified),-7.45,-3.9%,1.55%,0.7%,-40%,8.65%
O=C(O)c1ccccc1N=N/C(=N\Nc1ccccc1C(=O)O)c1ccnc2ccccc12,37.5,10%,29.3%,11.2%,2.8%,26.9%
CCOC(=O)C(=N\Nc1cc(C)cc(C)c1)/C(C)=N\NC(N)=S,25.1,38.8%,20.1%,57.5%,58.5%,45.6%
CC(=O)OC1CCC2=C3CCC4(C)C(=O)CCC4C3C(O)C2(C)C1 (stereo unspecified),0.05,-2%,-5.3%,-5.2%,-14.3%,-9.5%
CC(C)(C)CC(C)(O)COC(=S)S (stereo unspecified),-10.5,-18%,1.65%,-11.2%,-7.45%,0.55%

SMILES,growth inhibition [1] [%],growth inhibition [2],growth inhibition [3],growth inhibition [4],growth inhibition [5],growth inhibition [6]
O=C(NCC1CC1)NC(=O)c1ccccc1F,-4.3,-34.6%,-14.3%,16.6%,-10.6%,-16.9%
O=C(CCC(=O)Nc1ccc(Cl)c(Cl)c1)CC(=O)c1ccc2ccccc2c1,22,9.6%,2.45%,19.9%,2.2%,-12.1%
CCOC(=O)CN1C(=O)CCC1=O,-6.6,2.55%,-1.2%,-3.5%,1.45%,-5.95%
CO/[N+]([O-])=C\C(=O)N/C=C/C(=O)O,19.1,5.85%,7.3%,18.7%,23.6%,15.2%
CCC(=O)C(OC(C)=O)C(OC(C)=O)C(OC(C)=O)C(COC(C)=O)OC(C)=O (stereo unspecified),-1.95,-1.15%,-8.1%,27.8%,-3.95%,13.8%
Cn1c(=O)c2ncn(CC3CCCCC3)c2n(C)c1=O,6.15,11.6%,5.05%,-5.9%,2.05%,-4.95%
COC(=O)c1nc(N)nc(C(=O)OC)c1C(=O)c1ccco1,3.95,-4.25%,30.3%,-3.7%,1.55%,26.5%
O=C(O)c1ccc2c(c1)S(=O)(=O)NC2=O,1.15,10.2%,13%,-26.1%,12.1%,-8%
CC(=O)Oc1ccc2c(c1)Cc1cc([N+](=O)[O-])ccc1-2,8.45,14.2%,14.9%,-9.5%,32.7%,20.6%
Cc1c(F)c(N)c2c(=O)cc(-c3ccc(N)c(F)c3)oc2c1F,32.8,16.1%,30.1%,21.3%,22.9%,1.2%
Cc1ncc(COP(=O)(O)O)c(C)c1O,-15.7,-10.1%,-33.5%,-33.6%,-31.3%,-13.6%
CCOC1(C)OC2OC(COC(c3ccccc3)(c3ccccc3)c3ccccc3)C(OC(=O)c3ccccc3)C(OC(=O)c3ccccc3)C2O1 (stereo unspecified),-3.5,14%,4.05%,-9.4%,-5.9%,29.6%
C/C(=C1/N=C(c2ccccc2)OC1=O)c1ccccc1,39.5,70% (active),65.4%,75.7% (active),94.6% (active),80.5% (active)
Cc1cc(-c2cc(C)c(N)cc2S(=O)(=O)O)c(S(=O)(=O)O)cc1N,-12.3,-23.4%,-1.2%,-3.2%,5.8%,1.15%
CC(C)(C)C(=O)Cn1nnnc1C(=O)C(C)(C)C,-10.7,-35.5%,-15.8%,-36.9%,-5.85%,-19.4%
BrC1C2=C(c3ccccc31)C(Br)c1ccccc12 (stereo unspecified),14.9,4.05%,15.3%,28.8%,-12.3%,1.7%
O=Cc1cccc(/C=N/Nc2nnc(N/N=C/c3cccc(C=O)c3)c3ccccc23)c1,30.6,26.5%,35.5%,33.1%,-3.2%,17.1%
O=c1cc(CO)oc2c3c(cc(O)c12)OCC(COC1OC(CO)C(O)C(O)C1O)=CC3 (stereo unspecified),-1.25,-8.75%,-1.75%,-13.9%,-0.55%,-0.9%
CCN(CC)P1(=O)C=C(C)C2C1C1C=C(C)C2P1(=O)N(CC)CC (stereo unspecified),3.5,-2.45%,-5.25%,-5.25%,-34.8%,-13.2%
CCOC(=O)N1N=C(c2ccccc2)OC2(N3CCCC3)CCC(C(C)(C)C)CC12 (stereo unspecified),11.1,10.6%,9.4%,-4.5%,-4.25%,27.9%
